Reference: PubChem BioAssay AID1159580 (chemical genetic matrix, 2015)
The campaign covered roughly 5,500 compounds. About 2,000 (36%) were called active. Not shown: some 18% with an inconclusive outcome. Cut-off read from the data, not from the text of the source: active = normalized growth mostly below about 0.91 (no sharp cut-off); inconclusive = no clear call, values can overlap the other calls; inactive = mostly above about 0.92. The list shows a part of the results.

Experiment: chemical genetic growth profiling, strain panel (AID 1159580);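 note: tested at 20 µM; growth read once vehicle control cultures reached saturation at 30 °C; 1 = growth at the plate median or of vehicle wells; lower values mean less growth of the strain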
Conditions: S. cerevisiae deletion strains, growth OD

Measured: normalized growth

C=CCS(=O)C[C@H](N)C(=O)O (some centres undefined)
inactive: locus YAL021C, strain ccr4, hits give low values 1 | locus YAL026C, strain drs2, hits give low values 1 | locus YAL030W, strain snc1, hits give low values 0.982 | locus YBL061C, strain skt5, hits give low values 1 | locus YBR009C, strain hhf1, hits give low values 1 | locus YBR023C, strain chs3, hits give low values 1 | locus YBR171W, strain sec66, hits give low values 0.982 | locus YBR231C, strain swc5, hits give low values 0.981 | locus YBR279W, strain paf1, hits give low values 0.999 | locus YCL011C, strain gbp2, hits give low values 0.992 | locus YCL016C, strain dcc1, hits give low values 1.02 | locus YCL069W, strain vba3, hits give low values 0.984 | locus YCR088W, strain abp1, hits give low values 0.986 | locus YDL005C, strain med2, hits give low values 1 | locus YDL040C, strain nat1, hits give low values 1.01 | locus YDR001C, strain nth1, hits give low values 1 | locus YDR069C, strain doa4, hits give low values 0.985 | locus YDR137W, strain rgp1, hits give low values 0.97 | locus YDR159W, strain sac3, hits give low values 0.996 | locus YDR195W, strain ref2 0.986 | locus YDR297W, strain sur2, hits give low values 1 | locus YDR334W, strain swr1, hits give low values 1.01 | locus YDR335W, strain msn5, hits give low values 0.991 | locus YDR392W, strain spt3, hits give low values 0.979 | locus YEL003W, strain gim4, hits give low values 1 | locus YEL037C, strain rad23, hits give low values 1.01 | locus YEL061C, strain CIN8 (second series), hits give low values 1.01 | locus YER015W, strain faa2, hits give low values 1 | locus YER016W, strain bim1, hits give low values 0.982 | locus YER111C, strain swi4, hits give low values 1.01 | locus YER155C, strain BEM2 (second series), hits give low values 0.961 | locus YFR010W, strain ubp6, hits give low values 0.998 | locus YGL167C, strain pmr1, hits give low values 0.997 | locus YGL173C, strain kem1, hits give low values 0.999 | locus YGL227W, strain vid30, hits give low values 0.969 | locus YGL240W, strain doc1, hits give low values 0.994 | locus YGL253W, strain hxk2, hits give low values 1 | locus YHR013C, strain ard1, hits give low values 0.981 | locus YHR027C, strain rpn1, hits give low values 0.994 | locus YHR030C, strain SLT2, hits give low values 1.02 | locus YHR079C, strain IRE1, hits give low values 1.01 | locus YHR142W, strain chs7, hits give low values 1.02 | locus YJL092W, strain hpr5, hits give low values 0.999 | locus YJL095W, strain BCK1 (second series), hits give low values 0.998 | locus YJL095W, strain BCK1, hits give low values 1.03 | locus YJL115W, strain asf1, hits give low values 0.992 | locus YJL129C, strain trk1, hits give low values 0.997 | locus YJL154C, strain vps35, hits give low values 0.995 | locus YJL164C, strain tpk1, hits give low values 0.997 | locus YJL166W, strain qcr8, hits give low values 0.991 | locus YJL187C, strain SWE1, hits give low values 0.998 | locus YJR066W, strain TOR1, hits give low values 0.952 | locus YKL160W, strain elf1, hits give low values 1 | locus YKR026C, strain gcn3, hits give low values 0.984 | locus YKR091W, strain srl3, hits give low values 0.986 | locus YLL001W, strain dnm1, hits give low values 1.01 | locus YLL026W, hits give low values 0.994 | locus YLL041C, strain sdh2, hits give low values 0.995 | locus YLR027C, strain aat2, hits give low values 1 | locus YLR113W, strain HOG1, hits give low values 1.02 | locus YLR221C, strain rsa3, hits give low values 1 | locus YLR258W, strain gsy2, hits give low values 0.987 | locus YLR262C, strain YPT6 (second series), hits give low values 0.987 | locus YLR320W, strain mms22, hits give low values 1 | locus YLR342W, strain FKS1, hits give low values 0.996 | locus YLR357W, strain rsc2, hits give low values 0.961 | locus YLR370C, strain arc18, hits give low values 0.995 | locus YLR384C, strain iki3, hits give low values 0.994 | locus YML120C, strain ndi1, hits give low values 0.992 | locus YMR058W, strain fet3, hits give low values 0.998 | locus YMR125W, strain sto1, hits give low values 0.991 | locus YMR129W, hits give low values 0.976 | locus YMR205C, strain PFK2, hits give low values 1.01 | locus YMR231W, strain pep5, hits give low values 0.998 | locus YNL071W, strain lat1, hits give low values 0.988 | locus YNL183C, strain NPR1, hits give low values 0.971 | locus YNL209W, strain ssb2, hits give low values 0.985 | locus YNL248C, strain rpa49, hits give low values 1 | locus YNL322C, strain KRE1 (second series), hits give low values 0.98 | locus YNR049C, strain mso1, hits give low values 0.997 | locus YOR001W, strain rrp6, hits give low values 1.01 | locus YOR070C, strain gyp1, hits give low values 1 | locus YOR080W, strain dia2, hits give low values 1.01 | locus YOR083W, strain WHI5, hits give low values 0.962 | locus YOR106W, strain vam3, hits give low values 1 | locus YOR231W, strain MKK1, hits give low values 1.01 | locus YOR265W, strain rbl2, hits give low values 1.01 | locus YOR270C, strain vph1, hits give low values 1.02 | locus YOR290C, strain snf2, hits give low values 1 | locus YPL051W, strain arl3, hits give low values 0.983 | locus YPL078C, strain atp4, hits give low values 1.02 | locus YPL106C, strain sse1, hits give low values 0.929 | locus YPL240C, strain hsp82, hits give low values 0.983 | locus YPL256C, strain CLN2, hits give low values 1.02
